Measurements published in PubChem BioAssay (NCI).
This is part of a sample that, as a whole, favours compounds with a hit. Of some 79,000 tested, about 15% had one in any assay. Activity calls are given as the source filed them. Rule as the data show it: active = growth inhibition above about 70%; inactive = the rest. Where a SMILES comes first, the peptide text is derived from it. The star is where a group is joined. Myristoyl = CCCCCCCCCCCCCC(=O)*

Assays:
[1] = NCI Yeast Anticancer Drug Screen. Data for the rad50 strain (AID 155);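 also: 0% = growth of vehicle-only cultures of the same strain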; settings: S. cerevisiae rad50 strain growth inhibition; at 50.0 µM; active compounds read high
How it was run: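 Yeast carrying a defined DNA repair defect were exposed to test compounds, and growth was compared with vehicle-treated controls to give percent inhibition.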

[2] = NCI Yeast Anticancer Drug Screen. Data for the mec2-1 strain (AID 157); settings: S. cerevisiae mec2-1 strain, at 50.0 µM, active compounds read high
How it was run: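 Mutant yeast (mec2-1) grown with compound; growth inhibition relative to vehicle control reported.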

[3] = NCI Yeast Anticancer Drug Screen. Data for the sgs1 mgt1 strain (AID 161);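 also: 0% = growth of cultures given vehicle only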; settings: S. cerevisiae sgs1 mgt1 strain, at 50.0 µM, active compounds read high
How it was run: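 This yeast growth screen uses a strain with defined DNA-repair lesions; compound-treated growth is compared with vehicle-treated growth.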

[4] = NCI Yeast Anticancer Drug Screen. Data for the cln2 rad14 strain (AID 165);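 also: 0% = growth equal to vehicle treated cultures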; settings: S. cerevisiae cln2 rad14 strain, at 50.0 µM, active compounds read high
How it was run: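 Readout is yeast growth inhibition versus vehicle-treated controls, using a strain with cln2 and rad14 alterations exposed to compound.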

[5] = NCI Yeast Anticancer Drug Screen. Data for the bub3 strain (AID 167); settings: S. cerevisiae bub3 mutant strain, at 50.0 µM, active compounds read high
How it was run: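 Compounds were applied to a genetically altered yeast strain carrying a cell-cycle control defect. Growth inhibition was scored against vehicle-treated controls.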

[6] = NCI Yeast Anticancer Drug Screen. Data for the mlh1 rad18 strain (AID 175); settings: S. cerevisiae mlh1 rad18 strain growth inhibition; at 50.0 µM; active compounds read high
How it was run: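 Genetically defined yeast (DNA repair-deficient) exposed to compounds; growth inhibition determined relative to vehicle.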

Measured: growth inhibition

O=c1oc(-c2ccc(Cl)cc2Cl)nc2cc(Cl)ccc12
inactive: [1] 22.9% | [2] -10.4% | [3] 43.2% | [4] 22.2% | [5] 19.6% | [6] 25.4%

CSc1ccc(NC(=O)Oc2cc(C)c(Cl)cc2C(C)C)cc1
active: [2] 94.8% | [3] 91.8% | [5] 97.8% | [6] 93.5%
inactive: [1] 39.6% | [4] 15.8%

Cc1ccccc1S(=O)(=O)NSc1ccccc1[N+](=O)[O-]
inactive: [1] 28.2% | [2] -5.25% | [3] 33% | [4] 1.85% | [5] -12.8% | [6] 25.7%

CC(=O)[CH-]C(=O)c1ccccc1.CC(=O)[CH-]C(=O)c1ccccc1.CC[C@H](/C=C/C(C)[C@H]1CCC2[C@@H]3CC=C4C[C@@H]([O-])CC[C@]4(C)C3CC[C@@]21C)C(C)C.CC[O-].[Ti+4] (stereo partly specified)
inactive: [1] 8% | [2] -4.6% | [3] -2.45% | [4] -2.3% | [5] 5.3% | [6] -12.2%

CCOCc1cnc(SC)nc1N
inactive: [1] -0.75% | [2] 7.35% | [3] -9.45% | [4] -0.25% | [5] -0.15% | [6] -14.4%

FCCCCSc1ncnc2nc[nH]c12
inactive: [1] -25.3% | [2] -15.2% | [3] -24.7% | [4] -33.4% | [5] -11.5% | [6] -17.2%

COc1ccc(/C=C/C(=O)c2ccc3c(c2)OCO3)cc1OC
inactive: [1] -15.6% | [2] -14.8% | [3] -45.1% | [4] -6.65% | [5] -33.7% | [6] -23.5%

Nc1cc2c(O)cc(S(=O)(=O)O)cc2cc1S(=O)(=O)O
inactive: [1] -5.9% | [2] 8.15% | [3] 2.35% | [4] 14.1% | [5] 34.2% | [6] -4.3%

NCCC1([N+](=O)[O-])CCNCC1
inactive: [1] 1.9% | [2] -7.2% | [3] -6.15% | [4] -14.7% | [5] -5.3% | [6] 14.6%

Oc1cccc2c(NC(=S)Nc3ccccc3)cccc12
inactive: [1] 37.2% | [2] 22.8% | [3] 18.2% | [4] 15.5% | [5] 39.5% | [6] 32.9%

COc1cc2cc(-c3ccccn3)nc(N)c2cc1OC
inactive: [1] 29.2% | [2] 9.35% | [3] 39.5% | [4] 2.55% | [5] -1.5% | [6] 9.95%

O=C1c2ccccc2C(=O)c2nc3ccc(Cl)cc3cc21
inactive: [1] -12.3% | [2] -18.4% | [3] 1.35% | [4] 21.3% | [5] -12.5% | [6] -10.8%

Cc1c(C)c(C)c(CNNC(=S)Nc2ccc(S(=O)(=O)N3CCCCC3)cc2)c(C)c1C
inactive: [1] -4.5% | [2] -17.9% | [3] 9.25% | [4] 8.6% | [5] 6.4% | [6] 7.6%

CCCCCCCCCCCCCC(=O)NCC(=O)NC(C)C(=O)NC(CCCNC(=N)N)C(=O)NC(C)C(=O)NC(CO)C(=O)NC(C(=O)NC(CC(C)C)C(=O)NC(CO)C(=O)NCC(=O)NCC(=O)NC(CCC(=O)O)C(=O)NC(CC(C)C)C(=O)NC(CC(=O)O)C(=O)NC(CCCNC(=N)N)C(=O)NC(Cc1c[nH]c2ccccc12)C(=O)NC(Cc1ccc(O)cc1)C(N)=O)C(C)C (stereo unspecified) (Myristoyl-GARASVLSGGELDRWY-NH2; configuration not given here)
inactive: [1] -4% | [2] -6.9% | [3] -12.7% | [4] 8.8% | [5] -40.4% | [6] -6.5%

O/N=C1/C(=C/c2ccccc2)CCCC1C(NO)c1ccccc1 (stereo unspecified)
inactive: [1] 27.9% | [2] 10.2% | [3] 27.2% | [4] 28.1% | [5] 17.1% | [6] 57.6%

O=C(O)c1cc(C(=O)O)cc(S(=O)(=O)NCCO)c1
inactive: [1] 3.05% | [2] -10.5% | [3] 2.1% | [4] -30.2% | [5] 3% | [6] 5.1%

Nc1nc2c(ncn2Cc2ccc(Cl)c(Cl)c2)c(=O)[nH]1
inactive: [1] -5.1% | [2] -7.4% | [3] -1.65% | [4] -10.1% | [5] -0.5% | [6] 2.55%

CS(=O)(=O)OC[C@H](NC(=O)c1ccccc1)[C@H](COS(C)(=O)=O)NC(=O)c1ccccc1
inactive: [1] 6.5% | [2] 9.3% | [3] 18.4% | [4] 9.9% | [5] -9.85% | [6] 15.3%

O=C(O)c1ccoc1-c1ccccc1
inactive: [1] 12.7% | [2] -6.05% | [3] 10.7% | [4] -26.9% | [5] -7.55% | [6] 22.2%

CC(C)c1nc(N)nc(N)n1
inactive: [1] 4.8% | [2] -23.8% | [3] 5.8% | [4] 12.8% | [5] 1% | [6] -16.8%

CCOC(=O)CNC(=O)C(Cc1ccccc1)NC(=O)C(N)CC(=O)O (stereo not drawn) (H-Asp-Phe-Gly-OEt; configuration not given here)
inactive: [1] -18.6% | [2] -42.4% | [3] -12.1% | [4] -19.9% | [5] -13.4% | [6] -25%

Cc1nc(-c2ccccc2)oc1-c1ccccc1
inactive: [1] 8.6% | [2] -1.5% | [3] -1.7% | [4] 6.95% | [5] 0.05% | [6] -4.35%

CC1=NCC(=O)N1
inactive: [1] -10.2% | [2] 1.5% | [3] -1.1% | [4] -11.8% | [5] -6.1% | [6] -4%

CC(=O)c1ccccc1[N+](=O)[O-]
inactive: [1] 2.95% | [2] -12.5% | [3] 21.7% | [4] 5.85% | [5] -7.55% | [6] 30.1%

CCC/C=C/C=C/C1CC(O)C(O)C(=O)C1CO (stereo unspecified)
inactive: [1] 5.25% | [2] -29.6% | [3] 17.1% | [4] 7.9% | [5] 1.9% | [6] -0.7%

c1ccc2cc3c(NC4=NCCO4)cccc3cc2c1
inactive: [1] -2.8% | [2] 5.9% | [3] -2.7% | [4] 22.4% | [5] 33.1% | [6] 16.2%

CC1OC2(CC(OCc3ccccc3)C1OCc1ccccc1)OCCO2 (stereo unspecified)
inactive: [1] -10.9% | [2] -3.85% | [3] -8.7% | [4] -4.8% | [5] 21.6% | [6] -31.9%

CCCCCN(CCCCC)CC(O)c1cc(-c2ccccc2)nc2c(Cl)cc(Cl)cc12 (stereo unspecified)
inactive: [1] 42% | [2] -1.1% | [3] 26.5% | [4] 18% | [5] 46.5% | [6] 39.1%

CC(=O)C(N=Nc1ccc(S(=O)(=O)NC2NCCC(C)N2)cc1)C(=O)Nc1ccccc1C (stereo unspecified)
inactive: [1] 55.1% | [2] 15.8% | [3] 48% | [4] 25.6% | [5] 0.7% | [6] 42.5%

CCCCCC1CCC(O)CC1 (stereo unspecified)
inactive: [1] 16.1% | [2] 6.55% | [3] 21.1% | [4] -61.4% | [5] 4.2% | [6] -7.55%

C=C(C)c1ccccc1N
inactive: [1] -1.75% | [2] -40.4% | [3] -4.65% | [4] 6.95% | [5] -26.4% | [6] 14.1%

CN(C)C(=S)/N=C(\N)N(C)C
inactive: [1] 4.2% | [2] -8.55% | [3] -3.8% | [4] -0.45% | [5] 1.7% | [6] 15.6%

O=S1(=O)C(Cl)c2ccccc2-c2ccccc2C1Cl (stereo unspecified)
inactive: [1] -1.35% | [2] -6.65% | [3] -10.4% | [4] 8.3% | [5] 5% | [6] -9.65%

C=C(CC(=O)OC)C(=O)OC
inactive: [1] 12.3% | [2] -2.9% | [3] 8.45% | [4] 7.8% | [5] 4.15% | [6] 9.45%

CC(=O)OCCSc1ccc(Cl)cc1
inactive: [1] -2.4% | [2] 9.8% | [3] 6.6% | [4] -33.2% | [5] -23.3% | [6] -7.65%

CN(C)C1C(CO)C(CO)C1(C)C (stereo unspecified)
inactive: [1] -5.5% | [2] -8.5% | [3] -3.9% | [4] -11.9% | [5] -2.25% | [6] -7.55%

CCOC(=O)N1CCN(Cc2cc(=O)n3cc(C)ccc3n2)CC1
inactive: [1] -14.1% | [2] -15.5% | [3] 11.3% | [4] 16.2% | [5] 5.95% | [6] 2.2%

O=C(O)c1ccc(S(=O)(=O)N=Nc2c(O)[nH]c3ccccc23)cc1
inactive: [1] -6.6% | [2] -5.2% | [3] -35% | [4] -1.15% | [5] -37% | [6] -7.45%

ClC1CC2CC1C1CCCC21 (stereo unspecified)
inactive: [1] -2.4% | [2] -3.75% | [3] -16.1% | [4] 7.2% | [5] 4.8% | [6] -7.4%

O=C1C=C(CCC2=CC(=O)c3ccccc3C2=O)C(=O)c2ccccc21
inactive: [1] 4.65% | [2] -23.5% | [3] -26.9% | [4] -10.9% | [5] -26.5% | [6] -28.6%

Cc1cccc2c1Oc1ccccc1C2NC(=O)OCCCl (stereo unspecified)
inactive: [1] 1.8% | [2] 13.1% | [3] 8.7% | [4] -37% | [5] 0.85% | [6] 12.8%
